Among the data in PubChem BioAssay AID651551 (Sanford-Burnham Center for Chemical Genomics, 2012) are inhibition % (higher = more inhibition) values, retold here.

This assay addresses PEG-3 (UniProt Q6IN02). In words: GAPDH versus PEG-3 reporter suppression – cell-based, luminescence, counter-screen for PEG-3 promoter inhibitor project, SAR follow-up (AID 651551). To be noted: HeLa PEG-Prom / GAPDH luciferase reporter, 6 or 24 h, run 3, 6 h; at 99 µM (top of the series). On the technique in general: A counterscreen serves to expose hits that act by an unwanted route or on another target.
`O=C(Nc1nccs1)c1nn(-c2ccccc2)c(=O)c2ccccc12`: the inhibition % (higher = more inhibition) is 29.3%. With `Cc1cc(NC(=O)c2cccc(C)c2C)n(-c2nc3ccccc3[nH]2)n1`, the inhibition % (higher = more inhibition) amounted to 61.3%. Regarding `CCn1nc(C(=O)Nc2nc(-c3ccccn3)cs2)c2ccccc2c1=O`, the inhibition % (higher = more inhibition) is 39.7%.

As to `COc1ccc(Cl)cc1Nc1nc(-c2sc(NC(=O)c3ccccc3)nc2C)cs1`, the inhibition % (higher = more inhibition) was 64.3%.

For `Cc1ccc(Cl)cc1Nc1nc(-c2sc(NC(=O)c3ccco3)nc2C)cs1`, the inhibition % (higher = more inhibition) was determined as 50.8%.

In the case of `COCCCNC(=O)c1ccc(Cn2c(=O)c3ccccc3n(Cc3ccccc3C#N)c2=O)cc1`, the inhibition % (higher = more inhibition) was 12.9%. On to `CCCn1nc(C(=O)Nc2nc(-c3ccccn3)cs2)c2ccccc2c1=O`, for which the inhibition % (higher = more inhibition) worked out at 34.4%. Turning to `COc1ccc(-n2nc(C(=O)NCC(=O)Nc3ccc(OC)c(OC)c3)c3ccccc3c2=O)cc1`, the inhibition % (higher = more inhibition) came to 27%. Then `Cc1nc(NC(=O)c2ccccc2)sc1-c1csc(Nc2ccccc2)n1`, with 27%.

With `CCn1cc(C(=O)NCc2ccco2)c(=O)c2cc(S(=O)(=O)N3CCCC3)ccc21`, the inhibition % (higher = more inhibition) was 15.2%. Consider `O=C(Nc1nc2ccccc2s1)c1nn(-c2ccccc2)c(=O)c2ccccc12`, for which the inhibition % (higher = more inhibition) is -12.9%.

As for `Cc1cc(NC(=O)c2ccccc2)n(-c2nc3ccccc3n2C)n1`, the inhibition % (higher = more inhibition) stood at 40.4%. Turning to `COc1ccc(-n2nc(C(=O)NCC(=O)Nc3cc(OC)c(OC)c(OC)c3)c3ccccc3c2=O)cc1OC`, the inhibition % (higher = more inhibition) stood at 9.38%.

Regarding `Cc1cc(NC(=O)c2ccccc2)n(-c2nc3ccccc3[nH]2)n1`, the inhibition % (higher = more inhibition) amounted to 76.2%.

With `CCCn1nc(C(=O)Nc2nc3ccccc3s2)c2ccccc2c1=O`, the inhibition % (higher = more inhibition) was 36.4%. As for `CCCn1nc(C(=O)Nc2nc(-c3ccncc3)cs2)c2ccccc2c1=O`, the inhibition % (higher = more inhibition) was found to be 24.5%. Consider `Cc1cc(NC(=O)c2ccccc2C(F)(F)F)n(-c2nc3ccccc3[nH]2)n1`, for which the inhibition % (higher = more inhibition) was found to be 83.9%.
